Assay results: PubChem BioAssay AID651820 (National Center for Advancing Translational Sciences (NCATS), 2012)
In all, about 340,000 compounds went through this assay and about 12,000 (3.5%) were called active. Not shown: some 18% with an inconclusive outcome. The call rests on the fitted dose curve; in most records, active means well fitted inhibition curve with a large enough effect; inconclusive means small, poorly fitted or top-dose-only effect, or another doubt; inactive means no such curve, though single readings can be large or run the other way. What follows is part of a selection rich in actives, with near analogues and random picks from the rest. Entries that show only a call come without a potency. Non-standard residues stand in square brackets, D forms with d. Residues, ends and D or L forms follow the SMILES beside them. ξ: configuration not given here. Ac5c = NC1(C(=O)O)CCCC1; ξS = NC(CO)C(=O)O

Assay: qHTS Assay for Inhibitors of Hepatitis C Virus (HCV)
Conditions: Huh7.5.1 HCVcc-Cre infection, luciferase reporter, 44 h; series mostly up to 41.8 µM
Summary of the method: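 Seed cells (1,000/well) for 4 h; treat with compound and infect with HCVcc-Cre, moi about 0.5. Incubate 44 h, then detect luciferase activity.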
Potency means the concentration at half of the fitted maximal effect.

SMILES | Potency
CC(=O)Nc1ccc(C(=O)Nc2cc(S(=O)(=O)N3CCOCC3)ccc2N2CCOCC2)cc1 | inactive
CCCCN1CC(CO)Oc2cccc(F)c2S1(=O)=O (stereo not given) | inactive
O=C(COC(=O)c1cccc(Cl)c1)NC(=O)NCc1ccccc1 | inactive
COCCCn1c(SCc2cccc(OC)c2)nc2cc(OC)c(OC)cc2c1=N | 7.08 µM (active)
O=C(CSc1nnc(N2CCOCC2)n1-c1cccc(F)c1)N1CCN(c2ccccn2)CC1 | inactive
C[C@@H]1CN([C@@H](C)CO)C(=O)c2cccc(NS(=O)(=O)c3ccc(F)cc3)c2O[C@H]1CN(C)C(=O)NC1CCCCC1 | inactive
CCN1CCN(C(=O)CSc2ccc(C)cc2)CC1 | inactive
C#CCNc1ccc(C(=O)OCC)cc1 | inactive
CCc1cccc(NC(=O)C2CCCN(S(=O)(=O)c3ccc4[nH]c(=O)ccc4c3)C2)c1 (stereo not given) | inactive
CCOC(=O)CSc1nnc(-c2cccc(Br)c2)o1 | inactive
Nc1ccc2c(c1)C(O)c1ccc(Cl)cc1-2 (stereo not given) | inactive
CCOC(=O)c1ccc(-n2c(C)nc3c(cnn3-c3ccccc3C)c2=O)cc1 | inactive
Cc1ccc(C)c(NC(=O)COC(=O)CSc2ccccc2)c1 | inactive
N#CC1=C(N)Oc2cc(N)ccc2C1c1ccccc1 (stereo not given) | inactive
COc1ccccc1C(=O)NCCC(=O)NC1=NCCS1 | inactive
COC(=O)c1ccc(NCC(=O)c2ccccc2)cc1 | inactive
Cc1cc2nc(-c3ccc(NC(=O)c4cccnc4)cc3)oc2cc1C | inactive
CCOC(=O)C(CO)NC(=O)C1(NC(C)=O)CCCC1 (stereo not given) (Ac-[Ac5c]-[ξS]-OEt) | inactive
Cc1cc(C)c2nc(N3CCCC3)c(C#N)cc2c1 | inactive
CCOC(=O)N1CCN(C(=O)COC(=O)c2cccc(S(C)(=O)=O)c2)CC1 | inactive
Cc1ccc(NC(=O)c2cc3ccccc3o2)cc1 | inactive
Cc1cc(Nc2ccccc2)n(C(=O)c2ccc(N)cc2)n1 | 12.6 µM (active)
CC1CCCCC12NC(=O)N(CC(=O)Nc1ccc(S(=O)(=O)Nc3ncccn3)cc1)C2=O (stereo not given) | inactive
O=C(Nc1ccccc1C(=O)N1CCOCC1)c1ccc(CSc2ccccc2)cc1 | inactive
Cc1ccc(C(=O)NNC(=O)CSc2nnc3ccccn23)cc1 | inactive
Cc1cc(C(=O)N/N=C\C(Br)=C\c2ccccc2)c(C)o1 | inactive
COc1ccc(S(=O)(=O)Nc2cccc3c2O[C@H](CN(C)S(=O)(=O)c2ccc(OC)cc2)[C@@H](C)CN([C@H](C)CO)C3=O)cc1 | inactive

SMILES | Potency
CCN(CC)CCCNC(=O)c1cc2c(=O)[nH]c3ccc(C)cc3c2s1 | inactive
Cc1nc(-c2ccc(F)cc2)c(CC(=O)N(C)CC(=O)Nc2c(C)cccc2C)s1 | inactive
COc1ccc(CS(=O)/C(Cl)=C(/Cl)C(=O)Nc2ccc(OC)nc2)cc1 (stereo not given) | 4.47 µM (active)
Cc1c(NC(=O)CSc2nnc(-c3cccnc3)n2N)c(=O)n(-c2ccccc2)n1C | inactive
COc1cc(C(c2c(NC(=O)c3ccco3)sc(C)c2C)N2CCOCC2)cc(OC)c1OC (stereo not given) | inactive
CC(=O)Nc1ccc(-c2cn3cccnc3n2)cc1 | inactive
COc1cccc(N(C(=O)C2COc3ccccc3O2)C(C(=O)NC2CCCCC2)c2ccc(O)cc2)c1 (stereo not given) | inactive
Cc1ccc2nc(-c3ccncc3)cc(C(=O)Nc3ccc(OC(F)F)cc3)c2c1 | 8.91 µM (active)
c1ccc2cc(CCCc3cc4ccccc4cn3)ncc2c1 | inactive
O=C(NCC1CCCO1)c1cc(-c2ccccc2)nc2ccccc12 (stereo not given) | inactive
CC1O[C@@H](OC2C(O)C(C)O[C@H](OC(=O)[C@]34CCC(C)(C)C[C@H]3C3=CCC5[C@@]6(C)CC(O)C(O[C@@H]7OC(CO)C(O)[C@@H](O)[C@@H]7O)[C@@](C)(C(=O)O)C6CC[C@@]5(C)[C@]3(CO)CC4)C2O[C@H]2OC(C)[C@@H](O[C@@H]3OCC(O[C@@H]4OC(CO)C(O)[C@H](O)C4O)[C@@H](O)[C@@H]3O)[C@H](O)C2O)C(O)C(O)C1O (stereo not given in full) | inactive
Cc1ccc(OCC(=O)Nc2ccc(N3CCN(C(=O)c4ccco4)CC3)cc2)c(C)c1 | 7.08 µM (active)
CCOc1cc(-c2cc(-c3ccc(NC(C)=O)cc3)nc(N)c2C#N)ccc1O | 11.2 µM (active)
O=C(NCC1CCCO1)c1cc2c([nH]c3ccccc32)c(-c2ccc(F)cc2)n1 (stereo not given) | 1.58 µM (active)
Oc1c(C(c2ccccn2)N2CCOCC2)ccc2cccnc12 (stereo not given) | 3.55 µM (active)
Cc1ccc(CN(C)CC(=O)Nc2cccc([N+](=O)[O-])c2)o1 | inactive
Cc1ccc(S(=O)(=O)NCCC(=O)NC2CCN(Cc3ccccc3)CC2)cc1 | inactive
O=C(CSc1nc(Nc2ccccc2)nc(N2CCOCC2)n1)Nc1cc(Cl)ccc1O | 10 µM (active)
O=c1oc(-c2ccco2)nc2sc3c(c12)CCCCC3 | inactive
COc1cc2cc(C(=O)N/N=C/c3cccc(OC)c3OC)[nH]c2cc1OC | inactive
Cc1ccccc1-c1cc(C(=O)NCc2cccs2)n(CC2CC(c3cccnc3)=NO2)n1 (stereo not given) | inactive
O=C(c1ccc(Cl)s1)N(Cc1nnc(-c2ccccc2Cl)o1)C1CC1 | inactive
Clc1ccc2c(c1)C1=C(C(c3ccncc3)O2)C(c2ccc(Br)cc2)n2ncnc2N1 (stereo not given) | 12.6 µM (active)
COC(C/C=C/C(=O)[C@@H](C)OCc1ccccc1)OC | inactive
CN(C)CCOCCOc1ccc(Cl)c2ccccc12 | 10 µM (active)
O=C(Nc1cccc(S(=O)(=O)NC2=NCCC2)c1)c1ccc(F)cc1F | inactive
O=c1c2ccccc2nc2n1C(CSCc1cccc(C(F)(F)F)c1)CS2 (stereo not given) | 10 µM (active)

SMILES | Potency
COc1ccc(C)cc1S(=O)(=O)NC1CCCCC1 | inactive
CCCCCN1CC(O)=C(c2ccccc2)C1=N | inactive
Cc1nc(N=C(N)N)nc2c(C)cccc12 | 14.1 µM (active)
CC(C)CC1NC(=O)c2cc(Cl)ccc2-n2c1nc1ccccc1c2=O (stereo not given) | inactive
CC(OC(=O)CNC(=O)c1cccc(F)c1)C(=O)NC1CCCCC1C (stereo not given) | inactive
COc1ccc(OC)c(CNC(=O)Cn2nc(C)c3c(C)n(-c4ccc(C)cc4)nc3c2=O)c1 | 3.98 µM (active)
Cn1c(N)c(C(=O)COC(=O)c2cccc(S(=O)(=O)N3CCOCC3)c2)c(=O)n(C)c1=O | inactive
CN(C)S(=O)(=O)c1cccc(NC(=O)COC(=O)c2cc(=O)[nH]c(=O)[nH]2)c1 | inactive
O=C(NCCc1ccccc1)C1CCN(S(=O)(=O)c2ccc(Br)s2)CC1 | inactive
O=C(c1ccc(Cl)nc1)N1CCN(S(=O)(=O)c2ccc3c(c2)OCCO3)CC1 | inactive
CCOC(=O)c1csc(NC(=O)c2ccc(S(=O)(=O)N3CCCC3)cc2)n1 | inactive
O=C(Nc1ccc2c(c1)C(=O)OC2)Nc1cccc2ccccc12 | inactive
COCCOC(=O)C1=C(C)N=c2s/c(=C\c3cccs3)c(=O)n2C1c1cccs1 (stereo not given) | inactive
CCOc1cc(NC(=O)c2ccco2)c(OCC)cc1NC(=O)COc1ccccc1 | inactive
CC1(c2ccc(Cl)cc2Cl)NC(=O)N(CC(=O)Nc2cccnc2Cl)C1=O (stereo not given) | inactive
O=c1oc2ccc(C#CC3(O)CCCCC3)cc2cc1-n1cc(-c2ccsc2)nn1 | inactive
c1ccc(Nc2nc(N3CCOCC3)c3ccccc3n2)cc1 | 11.2 µM (active)
CCOC(=O)C1CCN(C(=O)CSc2cc(=O)n(C)c3ccccc23)CC1 | inactive
Cc1ccc(-n2ncc3c2ncn2nc(-c4ccco4)nc32)c(C)c1 | inactive
Cc1nn(CC(=O)N2CCCCC2)c(=O)c2nn(-c3ccccc3)c(C)c12 | inactive
Cc1ccc(OC(=O)c2cc3ccccc3o2)cc1 | inactive
Cc1cccc(N2O[C@H]3C=CC2CCCC3)n1 | 25.1 µM (active)
COc1ccc2oc(N)nc2c1 | inactive
Cc1ccc(NC(=O)COC(=O)CN2CCCCCC2=O)c(C)c1 | inactive
O=C1C2C3C=CC(C3)C2C(=O)N1c1ncc([N+](=O)[O-])s1 (stereo not given) | inactive
CC(C)(C)OC(=O)C[C@@H]1C/C=C\C[C@@H](CC(=O)NCCO)C(=O)N[C@H](Cc2c[nH]c3ccccc23)COC1=O | inactive
O=C(c1ccc2nc(N3CCOCC3)sc2c1)N1CCN(c2ccc(Cl)cc2)CC1 | inactive

SMILES | Potency
O=C(CSc1nc2ccccc2c(=O)n1-c1ccccc1F)N1CCOCC1 | inactive
CCN(C(=O)CSc1ncnc2sccc12)c1c(N)n(Cc2ccccc2)c(=O)[nH]c1=O | inactive
O=C(COc1cccnc1[N+](=O)[O-])Nc1ccc(Cl)cc1F | inactive
COc1ccccc1N1CCN(C(=O)c2ccc(S(=O)(=O)N3CCCCC3)cc2)CC1 | inactive
COc1ccccc1CNC(=O)CSc1nc(=O)n(Cc2ccncc2)c2c1CCC2 | inactive
CNC(=O)c1ccsc1NC(=O)c1ccc(S(=O)(=O)N2CCOCC2)cc1 | inactive
CC(=O)c1c(C)[nH]c(C(=O)COc2ccc3c(C)cc(=O)oc3c2)c1C | inactive
Cc1cc(O)c(Sc2ccccc2)c(=O)o1 | inactive
CCC(=O)Nc1ccc(C(=O)CSc2nnc(CNc3ccc(Cl)cc3)o2)cc1OC | 5.01 µM (active)
CO[C@@H]1[C@@H](OC(N)=O)[C@@H](O)C(Oc2ccc3c(O)c(NC(=O)c4ccc(O)c(CC=C(C)C)c4)c(=O)oc3c2C)OC1(C)C (stereo not given in full) | inactive
COc1ccc(C(=O)OCc2cc(=O)n3ccsc3n2)cc1F | inactive
CC[C@@H]1Cc2cc(O)ccc2C2=C1c1ccc(O)cc1C[C@H]2CC | 3.16 µM (active)
CCC(C)C1(C2CCCC2)NC(=O)NC1=O (stereo not given) | inactive
COc1ccc(OC)c(S(=O)(=O)Nc2c(C)nn(C)c2C)c1 | inactive
COc1ccccc1CNC(=O)COC(=O)c1sc(C)nc1C | inactive
CN(c1cccc(NC(=O)Nc2ccc(Cl)cc2)c1)S(C)(=O)=O | 10 µM (active)
O=C(NCCc1ccc(F)cc1)c1n[nH]c2ccccc12 | inactive
COc1cc2ccccc2cc1C(=O)N(CCN(C)C)c1nc2c(F)cccc2s1 | 14.1 µM (active)
CCCc1cc(=O)[nH]c2nnc(SCC(=O)Nc3nnc(SCC)s3)n12 | inactive
Cc1nnc(NC(=O)C(c2ccccc2)c2ccccc2)s1 | inactive
O=C(Cc1ccc([N+](=O)[O-])cc1)NCCc1ccc2c(c1)OCO2 | inactive
O=C(NCC(=O)N1CCCCCCC1)c1ccccc1Cl | inactive
COc1ccccc1/C=C/C1=NC(=C\N(C)C)/C(=O)O1 | 11.2 µM (active)
CC1=C(C(=O)OC(C)(C)C)C(c2ccc(Br)cc2)NC(=O)N1CCCC(=O)O (stereo not given) | inactive
